In the supplement of paper PMC10849652:
The full data set covers some 8,800 targets. This sample favours those with a hit. About 0.5% of all pairs of compound and target were hits.

Compound: c1ccc([C@@H]2C[C@H]2NC2CCNCC2)cc1
Assay: log2 fold change, soluble protein after heating vs DMSO (PISA); higher = thermal stabilisation; K562 lysate, 10 uM; active = over 0.2 and 3.5 SD of the protein, either way, in both replicates (recomputed)
Summary of the method: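 Values give the log-two fold change in thermal stability against solvent controls, from duplicates. Crude K562 extract at 1 mg/mL protein, made by dounce homogenisation in PBS pH 7.4 with 1 mM MgCl2, was treated with 10 μM compound for 30 min. After 3 min heating across 48°C-58°C, aliquots were pooled, adjusted to 0.5% NP-40 at 4°C and centrifuged at 21,000xg for 90 min. The supernatant was measured by TMTpro 16plex LC-MS/MS with channel sums equalised.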

Sequence of UniProt Q8NDZ6 (Q8NDZ6 whole entry, looked up): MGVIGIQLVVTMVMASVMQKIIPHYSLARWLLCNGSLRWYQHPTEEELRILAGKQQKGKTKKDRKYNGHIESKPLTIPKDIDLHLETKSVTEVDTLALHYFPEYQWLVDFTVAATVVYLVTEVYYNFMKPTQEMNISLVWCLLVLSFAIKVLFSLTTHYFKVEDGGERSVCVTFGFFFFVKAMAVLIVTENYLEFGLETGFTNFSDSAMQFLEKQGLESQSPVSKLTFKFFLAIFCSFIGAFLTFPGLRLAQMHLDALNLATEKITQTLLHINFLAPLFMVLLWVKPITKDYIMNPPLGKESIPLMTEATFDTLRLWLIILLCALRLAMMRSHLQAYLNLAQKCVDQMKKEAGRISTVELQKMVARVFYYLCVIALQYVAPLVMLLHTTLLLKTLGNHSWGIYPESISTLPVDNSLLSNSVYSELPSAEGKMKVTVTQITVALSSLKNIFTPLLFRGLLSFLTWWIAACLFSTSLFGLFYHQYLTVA
Sequence of UniProt Q86UE8 (Q86UE8 whole entry, looked up): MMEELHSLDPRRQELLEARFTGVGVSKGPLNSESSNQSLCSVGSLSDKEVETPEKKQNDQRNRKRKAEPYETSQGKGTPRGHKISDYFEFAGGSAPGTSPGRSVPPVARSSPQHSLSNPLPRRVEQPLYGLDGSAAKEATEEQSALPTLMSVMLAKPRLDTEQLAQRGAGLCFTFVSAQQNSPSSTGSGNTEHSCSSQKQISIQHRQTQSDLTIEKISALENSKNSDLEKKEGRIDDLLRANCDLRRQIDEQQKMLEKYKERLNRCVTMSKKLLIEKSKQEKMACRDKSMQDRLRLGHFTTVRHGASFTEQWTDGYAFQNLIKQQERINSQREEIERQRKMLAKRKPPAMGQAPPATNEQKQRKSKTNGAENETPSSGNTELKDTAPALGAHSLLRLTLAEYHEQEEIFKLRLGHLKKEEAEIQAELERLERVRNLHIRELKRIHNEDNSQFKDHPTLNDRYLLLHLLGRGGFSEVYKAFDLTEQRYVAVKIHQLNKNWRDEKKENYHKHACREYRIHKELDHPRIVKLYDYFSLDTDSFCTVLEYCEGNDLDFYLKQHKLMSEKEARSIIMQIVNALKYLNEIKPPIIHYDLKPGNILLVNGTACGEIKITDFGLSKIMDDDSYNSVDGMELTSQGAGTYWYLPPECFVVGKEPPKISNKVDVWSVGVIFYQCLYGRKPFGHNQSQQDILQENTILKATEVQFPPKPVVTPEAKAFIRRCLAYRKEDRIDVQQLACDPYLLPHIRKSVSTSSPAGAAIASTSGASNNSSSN
Sequence of UniProt Q9NPG3 (Q9NPG3 whole entry, looked up): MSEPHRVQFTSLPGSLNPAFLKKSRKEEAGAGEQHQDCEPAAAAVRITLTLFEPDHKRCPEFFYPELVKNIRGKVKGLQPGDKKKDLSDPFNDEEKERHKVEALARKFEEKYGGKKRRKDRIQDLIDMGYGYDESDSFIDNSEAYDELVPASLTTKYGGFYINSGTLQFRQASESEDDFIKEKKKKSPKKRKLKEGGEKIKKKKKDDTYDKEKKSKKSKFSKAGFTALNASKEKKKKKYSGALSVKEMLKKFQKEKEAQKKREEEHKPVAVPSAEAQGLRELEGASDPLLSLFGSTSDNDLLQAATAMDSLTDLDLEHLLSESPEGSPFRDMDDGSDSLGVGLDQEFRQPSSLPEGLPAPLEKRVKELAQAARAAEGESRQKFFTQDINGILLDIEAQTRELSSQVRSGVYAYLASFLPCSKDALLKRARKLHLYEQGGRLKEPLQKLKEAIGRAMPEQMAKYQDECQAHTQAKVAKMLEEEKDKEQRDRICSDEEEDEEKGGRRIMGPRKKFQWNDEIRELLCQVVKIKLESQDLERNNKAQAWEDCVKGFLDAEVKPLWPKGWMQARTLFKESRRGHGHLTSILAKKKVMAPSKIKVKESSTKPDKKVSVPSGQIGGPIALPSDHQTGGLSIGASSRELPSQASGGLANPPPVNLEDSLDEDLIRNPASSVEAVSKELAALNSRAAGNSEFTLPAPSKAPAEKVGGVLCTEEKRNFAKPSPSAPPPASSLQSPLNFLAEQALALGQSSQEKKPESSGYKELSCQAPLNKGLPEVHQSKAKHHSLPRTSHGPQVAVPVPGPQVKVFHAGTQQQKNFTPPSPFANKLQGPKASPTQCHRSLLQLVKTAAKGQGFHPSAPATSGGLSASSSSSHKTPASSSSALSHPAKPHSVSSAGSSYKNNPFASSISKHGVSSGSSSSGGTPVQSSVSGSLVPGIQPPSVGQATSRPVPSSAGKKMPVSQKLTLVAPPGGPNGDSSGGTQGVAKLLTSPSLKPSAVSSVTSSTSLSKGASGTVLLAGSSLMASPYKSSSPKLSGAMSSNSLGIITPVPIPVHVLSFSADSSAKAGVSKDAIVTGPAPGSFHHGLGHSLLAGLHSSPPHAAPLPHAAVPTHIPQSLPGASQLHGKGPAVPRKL
Sequence of UniProt Q04726 (Q04726 whole entry, looked up): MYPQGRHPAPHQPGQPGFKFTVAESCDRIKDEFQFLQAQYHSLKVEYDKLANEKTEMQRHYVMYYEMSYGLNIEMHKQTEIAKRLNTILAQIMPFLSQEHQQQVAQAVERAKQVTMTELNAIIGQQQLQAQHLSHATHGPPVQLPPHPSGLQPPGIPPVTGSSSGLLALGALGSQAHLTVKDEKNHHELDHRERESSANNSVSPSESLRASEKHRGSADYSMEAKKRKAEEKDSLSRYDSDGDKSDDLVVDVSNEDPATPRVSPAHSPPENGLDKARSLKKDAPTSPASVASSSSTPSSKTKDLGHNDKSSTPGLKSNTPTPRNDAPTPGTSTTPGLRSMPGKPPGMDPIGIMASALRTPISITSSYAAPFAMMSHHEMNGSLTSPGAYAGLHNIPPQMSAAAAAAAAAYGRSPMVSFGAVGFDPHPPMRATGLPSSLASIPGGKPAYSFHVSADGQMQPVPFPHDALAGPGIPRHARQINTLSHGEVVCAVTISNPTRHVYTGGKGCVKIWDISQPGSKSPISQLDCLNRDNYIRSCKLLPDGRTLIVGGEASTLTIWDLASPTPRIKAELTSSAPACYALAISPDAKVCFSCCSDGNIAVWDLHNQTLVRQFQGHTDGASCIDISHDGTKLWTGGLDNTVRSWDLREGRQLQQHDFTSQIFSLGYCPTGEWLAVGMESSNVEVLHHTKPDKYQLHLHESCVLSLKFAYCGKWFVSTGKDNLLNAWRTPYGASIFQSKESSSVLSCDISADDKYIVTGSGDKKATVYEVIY
Sequence of UniProt O95271 (O95271 whole entry, looked up): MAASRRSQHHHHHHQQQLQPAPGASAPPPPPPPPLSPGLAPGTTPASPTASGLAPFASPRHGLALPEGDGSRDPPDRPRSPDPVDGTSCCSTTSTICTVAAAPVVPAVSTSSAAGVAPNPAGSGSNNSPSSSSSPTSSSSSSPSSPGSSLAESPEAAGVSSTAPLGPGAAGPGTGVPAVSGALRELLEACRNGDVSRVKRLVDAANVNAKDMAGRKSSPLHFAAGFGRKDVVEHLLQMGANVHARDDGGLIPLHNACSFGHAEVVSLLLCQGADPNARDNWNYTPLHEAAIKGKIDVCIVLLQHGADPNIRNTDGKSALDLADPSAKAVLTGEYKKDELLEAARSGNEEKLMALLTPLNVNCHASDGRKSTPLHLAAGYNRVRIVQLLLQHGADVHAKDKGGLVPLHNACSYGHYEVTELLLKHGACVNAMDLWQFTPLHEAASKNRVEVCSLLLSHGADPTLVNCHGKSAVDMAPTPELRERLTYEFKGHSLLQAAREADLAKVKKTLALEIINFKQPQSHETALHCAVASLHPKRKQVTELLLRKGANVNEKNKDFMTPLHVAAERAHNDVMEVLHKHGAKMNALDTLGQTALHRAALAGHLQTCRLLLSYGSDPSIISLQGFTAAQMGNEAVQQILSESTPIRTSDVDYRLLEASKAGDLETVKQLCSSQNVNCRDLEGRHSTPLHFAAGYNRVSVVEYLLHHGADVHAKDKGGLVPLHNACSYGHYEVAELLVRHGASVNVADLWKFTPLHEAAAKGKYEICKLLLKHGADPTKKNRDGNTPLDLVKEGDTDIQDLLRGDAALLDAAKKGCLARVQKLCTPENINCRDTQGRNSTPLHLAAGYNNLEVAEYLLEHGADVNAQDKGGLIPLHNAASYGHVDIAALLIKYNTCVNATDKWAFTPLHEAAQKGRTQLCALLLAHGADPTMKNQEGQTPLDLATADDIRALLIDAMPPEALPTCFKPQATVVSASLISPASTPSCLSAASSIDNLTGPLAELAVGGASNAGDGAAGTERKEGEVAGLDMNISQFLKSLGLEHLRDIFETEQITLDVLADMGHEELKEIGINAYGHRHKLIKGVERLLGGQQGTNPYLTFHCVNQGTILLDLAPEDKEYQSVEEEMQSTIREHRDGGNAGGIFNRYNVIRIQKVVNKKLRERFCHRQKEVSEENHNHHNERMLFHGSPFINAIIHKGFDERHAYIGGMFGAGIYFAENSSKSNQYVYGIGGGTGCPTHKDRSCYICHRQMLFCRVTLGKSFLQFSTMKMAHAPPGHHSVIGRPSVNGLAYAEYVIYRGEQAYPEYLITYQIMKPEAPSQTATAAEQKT
Sequence of UniProt Q9BRN9 (Q9BRN9 whole entry, looked up): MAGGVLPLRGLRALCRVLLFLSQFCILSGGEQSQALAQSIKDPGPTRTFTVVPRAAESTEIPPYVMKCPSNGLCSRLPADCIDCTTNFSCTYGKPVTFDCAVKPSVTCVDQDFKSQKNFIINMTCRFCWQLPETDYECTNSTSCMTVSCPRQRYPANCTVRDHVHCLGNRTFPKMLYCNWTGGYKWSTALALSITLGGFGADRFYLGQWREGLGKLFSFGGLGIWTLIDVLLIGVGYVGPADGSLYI
Sequence of UniProt Q53S58 (Q53S58 whole entry, looked up): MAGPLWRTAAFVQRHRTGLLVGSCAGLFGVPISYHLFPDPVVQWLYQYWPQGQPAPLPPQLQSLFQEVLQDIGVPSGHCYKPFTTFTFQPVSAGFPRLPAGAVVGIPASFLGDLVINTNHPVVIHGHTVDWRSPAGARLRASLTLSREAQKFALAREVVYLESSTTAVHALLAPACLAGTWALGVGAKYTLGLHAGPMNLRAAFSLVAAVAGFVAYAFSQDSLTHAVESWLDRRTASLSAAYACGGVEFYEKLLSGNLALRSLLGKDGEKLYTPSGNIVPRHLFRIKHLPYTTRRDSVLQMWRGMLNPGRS

Target | log2 fold change
TMEM177 (UniProt Q53S58) | 0.068 (inactive)
TJP1 (UniProt H0Y3R8) | 0.031 (inactive)
TNIK isoform 5 (UniProt Q9UKE5) | -0.041 (inactive)
TNKS (UniProt O95271) | -0.035 (inactive)
TSPAN3 (UniProt O60637) | 0.16 (inactive)
TLK2 isoform 3 (UniProt Q86UE8) | 0.097 (inactive)
UBN1 (UniProt Q9NPG3) | 0.085 (inactive)
TMSB4X (UniProt P62328) | 0.176 (inactive)
TNFAIP3 (UniProt P21580) | 0.06 (inactive)
TCF20 (UniProt Q9UGU0) | -0.059 (inactive)
TLE3 isoform 5 (UniProt Q04726) | 0.199 (inactive)
U2AF1L5 (UniProt P0DN76) | -0.499 (inactive)
TMEM132A isoform 2 (UniProt Q24JP5) | -0.066 (inactive)
TUBB6 (UniProt K7ES63) | -0.085 (inactive)
TPM3 isoform 3 (UniProt P06753) | -0.266 (inactive)
TRPM4 (UniProt Q8TD43) | -0.354 (inactive)
TPD52L2 isoform 3 (UniProt O43399) | 0.098 (inactive)
TFPI (UniProt P10646) | 0.269 (inactive)
TMEM161B (UniProt Q8NDZ6) | -0.025 (inactive)
UBIAD1 (UniProt Q9Y5Z9) | 0.025 (inactive)
TENM4 (UniProt Q6N022) | 0.137 (inactive)
TUBA4A (UniProt C9JQ00) | 0.056 (inactive)
TM2D3 (UniProt Q9BRN9) | -0.513 (inactive)
TRAF7 (UniProt Q6Q0C0) | 0.238 (inactive)
TCF4 (UniProt P15884) | 0.091 (inactive)
TCF3 (UniProt X6REB3) | -0.25 (inactive)
TUBB4A (UniProt P04350) | 0.044 (inactive)
